In PubChem BioAssay:
Activity calls are given as the source filed them. Unless noted, no rule for the calls is given here.

Key:
[1] = test system: XIP peptide (Xip251-270) binding; assay: XIP fragment 251-270 binding compounds – biochemical, small-molecule microarray, fluorescence 635/667 nm, 0.1 µg/mL protein, primary screen (AID 1182); conditions: fluorescent protein binding, 635 nm, higher = more signal, called active from +8 up or from −8 down
XIP peptide (Xip251-270) = assay: compounds binding XIP fragment 251-270 – biochemical, small-molecule microarray, fluorescence 635/667 nm, 0.5 µg/mL protein, primary screen (AID 1183); conditions: fluorescence 635 nm, higher = more signal
[2] = blood-stage malaria parasite viability loss – strain 3D7, DAPI fluorescence, 100 nL, primary screen (AID 1184);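 also: parasites grown inside human red blood cells in medium with human serum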; conditions: P. falciparum 3D7 growth, 3 d, higher = more signal
[3] = molecular target: Homeobox protein Hox-A13 (Mus musculus) (UniProt Q62424); assay: disruptors of Hoxa13 oligonucleotide interaction – biochemical, fluorescence polarization, labeled oligonucleotide, primary screen (AID 1185); conditions: Hoxa13:DNA binding, 15 min, higher = more signal, called active from +8 up or from −8 down
[4] = blockers of DNA damage checkpoint Chk1 activation – imaging, HeLa, hydroxyurea, phospho-Chk1 antibody, percent positive cells, primary screen (AID 1186); conditions: hydroxyurea-induced phospho-Chk1 immunofluorescence imaging, higher = more signal
[5] = blockers of DNA damage checkpoint Chk1 activation – imaging, HeLa, hydroxyurea, phospho-Chk1 nuclear intensity, primary screen (AID 1187); conditions: hydroxyurea-induced phospho-Chk1 immunofluorescence imaging, higher = more signal

Sequence of Homeobox protein Hox-A13 (Mus musculus) (Q62424 whole entry, looked up): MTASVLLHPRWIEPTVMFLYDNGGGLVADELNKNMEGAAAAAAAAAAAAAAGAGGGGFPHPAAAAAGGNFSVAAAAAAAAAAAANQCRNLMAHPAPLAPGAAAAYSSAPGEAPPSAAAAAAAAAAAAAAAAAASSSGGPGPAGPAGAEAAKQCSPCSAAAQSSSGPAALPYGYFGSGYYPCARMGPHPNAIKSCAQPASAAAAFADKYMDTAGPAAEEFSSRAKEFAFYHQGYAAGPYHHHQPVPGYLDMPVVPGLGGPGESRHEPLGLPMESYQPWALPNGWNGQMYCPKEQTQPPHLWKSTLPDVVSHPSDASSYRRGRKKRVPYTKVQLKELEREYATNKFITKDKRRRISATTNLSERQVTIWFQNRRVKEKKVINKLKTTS

| Structure (SMILES) | composite z-score [1] | composite z-score (XIP peptide (Xip251-270)) | z-score [2] | z-score [3] | z-score [4] | z-score [5] |
| --- | --- | --- | --- | --- | --- | --- |
| COCCCNC(=O)[C@]1(Cc2ccccc2N=[N+]=[N-])N=C(c2ccc(OCCCO)cc2)O[C@@H]1c1ccccc1N=[N+]=[N-] | -0.207 (inactive) | 0.538 | -2.11 | -1.51 (inactive) | -0.553 (inactive) | -0.627 (inactive) |
| COCCOC(=O)N1C(=O)[C@@]2(c3cc(C#CC4(O)CCCCCC4)ccc31)[C@H](C(=O)N1CCCCCCC1)[C@H]1C(=O)O[C@H](c3ccccc3)[C@H](c3ccccc3)N1[C@@H]2c1ccc(OCCO)cc1 | 1.72 (inactive) | 0.838 | -2.3 | -15.8 (active) | 0.331 (inactive) | 0.805 (inactive) |
| CC(CO)N1C(=O)[C@@H]2C3C(=O)OCCC/C=C\[C@H]3OC23C=CCN(Cn2nnc4ccccc42)C(=O)[C@@H]13 (stereo not given in full) | -0.584 (inactive) | 0.475 | 0.357 | -2.97 (inactive) | -0.235 (inactive) | 0.103 (inactive) |
| C[C@H]1ON(c2ccc(C(=O)OC(C)(C)C)cc2)[C@@H](c2ccc(O)cc2)[C@@H]1C(=O)N1C(=O)OC[C@@H]1c1ccccc1 | 0.0197 (inactive) | 0.446 | -1.47 | -4.21 (inactive) | 0.148 (inactive) | 0.062 (inactive) |
| C=CC[C@@H](OC(=O)Nc1ccc(OC)cc1)c1ccc(OCCO)cc1 | 0.456 (inactive) | -0.543 | 0.663 | -5.86 (inactive) | -0.867 (inactive) | -0.431 (inactive) |
| CCCCC(CC)C(O)C1C=CC2C(=O)N(c3ccccc3)C(=O)C2N1Nc1ccc([N+](=O)[O-])cc1 (stereo not given) | 0.389 (inactive) | 0.624 | 0.0352 | -3.6 (inactive) | 0.332 (inactive) | -0.383 (inactive) |
| CON(C)C(=O)C=C1C[C@@H](c2cccc(Cl)c2)O[C@@H](c2cccc(Cl)c2)O1 | 2.75 (inactive) | 0.454 | -2 | -3.48 (inactive) | -0.0938 (inactive) | -0.0296 (inactive) |
| CCOC(=O)C[C@H]1[C@H](OC(=O)Cc2ccc3c(c2)OCO3)[C@@H](NC(=O)Cc2ccc(OC)cc2)c2cc(OCCCO)ccc2N1C(=O)c1ccccc1 | 1.08 (inactive) | -0.0883 | -0.382 | -2.51 (inactive) | -0.543 (inactive) | -0.165 (inactive) |
| COc1c(C)cc(-c2cc3c(c(Cc4ccccc4)n2)[Si](C(C)C)(C(C)C)OC3)cc1C | -0.337 (inactive) | -0.0392 | -2.74 | 0.472 (inactive) | -0.142 (inactive) | 0.135 (inactive) |
| CN(C)CCCN1C(=O)[C@@]2(c3ccc([N+](=O)[O-])cc3)CC(=O)N(CC34CC5CC(CC(C5)C3)C4)[C@@H]2c2ccc(CO)cc21 | -0.0347 (inactive) | 0.35 | -0.428 | -2.47 (inactive) | -0.411 (inactive) | -0.112 (inactive) |
| CCOC(=O)C[C@H]1[C@H](OC(=O)c2ccc(-c3ccccc3)cc2)[C@@H](NC(=O)c2ccc3ccccc3c2)c2cc(OCCCO)ccc2N1C(=O)c1ccc2ccccc2n1 | 0.0454 (inactive) | 0.338 | 0.563 | -1.16 (inactive) | -0.361 (inactive) | -0.561 (inactive) |
| COc1c(C)cc(-c2cc3c(c(-c4ccccc4)n2)[Si](C(C)C)(C(C)C)OC3)cc1C | 0.518 (inactive) | -0.479 | -1.03 | -0.238 (inactive) | -0.645 (inactive) | -0.268 (inactive) |
| COc1cc(CO)cc(I)c1O[C@H]1C=C(C(=O)NCCO)C[C@@H](N(CC2CCCCC2)C(=O)c2ccc(C(F)(F)F)cc2)[C@@H]1O | -0.175 (inactive) | 0.516 | 1.09 | -6.43 (inactive) | -0.409 (inactive) | -0.884 (inactive) |
| O=C1O[C@@H](c2ccccc2)[C@@H](c2ccccc2)N2[C@@H](c3ccccc3OCCO)[C@]3(C(=O)Nc4ccc(C#CCCO)cc43)[C@@H](C(=O)N3CCN(c4ncccn4)CC3)[C@H]12 | 0.665 (inactive) | 0.617 | -2.05 | -1.33 (inactive) | -0.0995 (inactive) | 0.113 (inactive) |
| COc1ccccc1CN1C(=O)c2ccccc2[C@](Cc2ccccc2I)(C(=O)NC(C)C)[C@@H]1c1ccc(CO)cc1 | 0.265 (inactive) | 0.585 | -1.95 | -3.59 (inactive) | -0.316 (inactive) | -0.471 (inactive) |
| O=C1OCCC=C[C@H]2OC34C=CCN(c5ccc(Cl)cc5)C(=O)[C@H]3N(CCCCCO)C(=O)[C@@H]4C12 (stereo not given in full) | 0.445 (inactive) | -0.342 | 0.684 | -5.82 (inactive) | 0.578 (inactive) | 0.434 (inactive) |
| CN(C)CCCNC(=O)[C@@]1(c2ccc([N+](=O)[O-])cc2)CC(=O)N(CC23CC4CC(CC(C4)C2)C3)[C@@H]1c1ccc(CO)cc1 | 1.13 (inactive) | 0.843 | -2.4 | 7.52 (inactive) | -0.451 (inactive) | -0.75 (inactive) |
| CC(C)(C)OC(=O)CC[C@]1(C(=O)N2CCOCC2)N=C(c2ccc(OCCCO)cc2)O[C@H]1c1ccccc1 | -0.0263 (inactive) | 0.689 | -0.29 | -5.96 (inactive) | -0.443 (inactive) | -0.494 (inactive) |

| Structure (SMILES) | composite z-score [1] | composite z-score (XIP peptide (Xip251-270)) | z-score [2] | z-score [3] | z-score [4] | z-score [5] |
| --- | --- | --- | --- | --- | --- | --- |
| COCCOC(=O)N1C(=O)[C@@]2(c3cc(C#CC4(O)CCCCCC4)ccc31)[C@H](C(N)=O)[C@H]1C(=O)O[C@H](c3ccccc3)[C@H](c3ccccc3)N1[C@@H]2c1ccc(O)cc1 | 0.722 (inactive) | 0.503 | 0.997 | -2.76 (inactive) | -0.102 (inactive) | 0.245 (inactive) |
| COc1ccc(NN2C(C(O)c3ccco3)C=CC3C(=O)N(C4CCCCC4)C(=O)C32)cc1 (stereo not given) | 0.902 (inactive) | 0.68 | -0.244 | -3.76 (inactive) | -0.266 (inactive) | -0.504 (inactive) |
| C=CC1c2cc(O)c(OC)cc2CCN1Cc1sc2ccccc2c1Cl (stereo not given) | 0.51 (inactive) | 0.618 | -0.614 | -2.71 (inactive) | 0.326 (inactive) | -0.0459 (inactive) |
| COc1ccc([Si](C)(C)[C@@H]2[C@@H](CC(=O)N3CCC[C@H]3CO)O[C@]3(C(=O)N(Cc4ccc(N5C(=O)c6cccc7cccc5c67)cc4)c4ccccc43)[C@H]2C)cc1 | 0.353 (inactive) | 0.792 | -2.09 | -3.19 (inactive) | 0.48 (inactive) | 0.451 (inactive) |
| NC(=O)N1C(=O)C2C(C1=O)C1C=C(CCCO)C2C(c2cccs2)N1Cc1cc2c(cc1Br)OCO2 (stereo not given) | 0.0706 (inactive) | 0.231 | 0.376 | -5.04 (inactive) | 0.164 (inactive) | 0.509 (inactive) |
| CN1C(=O)C2C=CC(C(O)C3CCCCC3)N(N3CCCCC3)C2C1=O (stereo not given) | 0.269 (inactive) | 0.803 | -0.151 | -3.82 (inactive) | 0.796 (inactive) | 0.332 (inactive) |
| C[C@]12C(=O)N(CCCCCCO)[C@@H]3C(=O)N(c4ccc(Cl)cc4)CC=CC31O[C@@H]1/C=C\CCCOC(=O)C12 (stereo not given in full) | -0.295 (inactive) | -0.0821 | -0.692 | -4.68 (inactive) | -0.659 (inactive) | 0.264 (inactive) |
| CCCCN1CC=CC23O[C@@H]4/C=C\CCC(C)OC(=O)C4[C@H]2C(=O)N(CCCCCCO)[C@@H]3C1=O (stereo not given in full) | 0.879 (inactive) | 0.0096 | 0.11 | -4.7 (inactive) | -0.494 (inactive) | 0.339 (inactive) |
| COC(=O)Cn1c(C(=O)N2CCCC2)cc2c1C[C@H]1CN(C(=O)c3ccccc3)[C@@](Cc3ccc(F)cc3)(C(=O)OC)[C@@H]21 | 0.243 (inactive) | 0.513 | 0.554 | -5.15 (inactive) | -1.49 (inactive) | -1.37 (inactive) |
| CC=CC(O)C1C=CC2C(=O)N(C)C(=O)C2N1Nc1ccc([N+](=O)[O-])cc1[N+](=O)[O-] (stereo not given) | 0.32 (inactive) | 0.266 | 0.619 | -0.734 (inactive) | -0.0994 (inactive) | -0.104 (inactive) |
| C=CC[C@@]1(C(=O)O)N=C(c2ccc(OCCCO)cc2)O[C@@H]1c1ccccc1 | 0.759 (inactive) | 0.994 | -0.441 | -4.13 (inactive) | -0.106 (inactive) | -0.0411 (inactive) |
| O=C1C[C@@](C(=O)NCC(F)(F)F)(c2ccc([N+](=O)[O-])cc2)[C@@H](c2ccc(CO)cc2)N1C1CCCCC1 | 0.925 (inactive) | 0.871 | 0.0369 | -4.46 (inactive) | -0.0554 (inactive) | -0.32 (inactive) |
| C[C@H]1C2=C3C(CC[C@H]4C(OCc5ccc(F)cc5C(F)(F)F)OC[C@](C)([C@@H]34)N(C(=O)OC(C)(C)C)C2)C(CO)C1CO (stereo not given in full) | 0.456 (inactive) | 0.724 | -0.736 | -4.04 (inactive) | 0.491 (inactive) | 0.52 (inactive) |
| CC(C)(C)OC(=O)CC[C@@]1(C(=O)O)N=C(c2ccc(OCCCO)cc2)O[C@@H]1c1ccccc1 | 0.0877 (inactive) | 0.84 | 0.274 | -2.94 (inactive) | -0.0016 (inactive) | 0.18 (inactive) |
| [N-]=[N+]=NCc1ccccc1[C@H]1OC(c2ccc(OCCCO)cc2)=N[C@@]1(CCS(=O)(=O)c1ccccc1)C(N)=O | 1 (inactive) | 0.558 | -1.09 | -3.46 (inactive) | 0.163 (inactive) | 0.0372 (inactive) |
| O=C1NCC(=O)N2[C@@H]1C[C@@H](C(=O)O)[C@H]2c1ccc(O)cc1 | 1.26 (inactive) | 0.665 | 0.489 | -1.91 (inactive) | 0.0155 (inactive) | 0.0565 (inactive) |
| O=C(O)[C@H]1C[C@H]2C(=O)N3CCC[C@H]3C(=O)N2[C@H]1c1cccc(OCCO)c1 | 0.25 (inactive) | 0.335 | -0.0612 | -3.62 (inactive) | -0.217 (inactive) | 0.0679 (inactive) |
